APE1 inh = inhibitors of human APE1 endonuclease; P27695; recombinant APE1, TAMRA/BHQ-2 abasic DNA cleavage fluorescence; Potency, µM (highest dose often 65.8 µM), inactives show at the highest dose activity change, negative = inhibition, most hits filed as inhibitors; actives 0.35% (n = 350,000);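 further: plate controls were vehicle for no effect and reference inhibitor for full effect; nearly all actives have a fitted effect of over 55% in size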
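Measures dequenching upon AP-site incision of a 5'-TAMRA/3'-BHQ-2 THF-containing duplex, 50 nM; human APE1 0.75 nM after 15 min room-temperature exposure to compound; kinetic three-point read at one-minute spacing.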
TRb-SRC2 inh = TRbeta-SRC2 interaction inhibition; TRbeta-SRC2 peptide binding, fluorescence polarization; receptor liganded with 1 µM T3; Potency, µM (series often up to 106 µM), for the others: top-dose activity change, negative = inhibition, most hits filed as inhibitors; actives 0.065% (n = 280,000); AID 1469;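 further: plate controls were bound peptide for no effect and peptide without receptor for full effect; nearly all actives have a fitted effect of over 50% in size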
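Fluorescence polarization of 20 nM Texas Red SRC2 peptide with 0.6 uM human TRb ligand-binding domain, in Tris buffer with 1uM T3 and 5% DMSO. Incubated 5 hr ambient; normalized to unbound and bound controls.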
BLM helicase inh = Bloom syndrome helicase (human) inhibition; P54132; recombinant BLM DNA unwinding, fluorescence dequenching; Potency, µM (titrated, usually from 56.1 µM), for inactives: top-dose activity change, negative = inhibition, usual class: inhibitors; actives 0.2% (n = 350,000); AID 2528;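 further: plate controls were vehicle for no effect and no enzyme for full effect; nearly all actives have a fitted effect of over 35% in size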
Target sequence (P54132 whole entry, looked up): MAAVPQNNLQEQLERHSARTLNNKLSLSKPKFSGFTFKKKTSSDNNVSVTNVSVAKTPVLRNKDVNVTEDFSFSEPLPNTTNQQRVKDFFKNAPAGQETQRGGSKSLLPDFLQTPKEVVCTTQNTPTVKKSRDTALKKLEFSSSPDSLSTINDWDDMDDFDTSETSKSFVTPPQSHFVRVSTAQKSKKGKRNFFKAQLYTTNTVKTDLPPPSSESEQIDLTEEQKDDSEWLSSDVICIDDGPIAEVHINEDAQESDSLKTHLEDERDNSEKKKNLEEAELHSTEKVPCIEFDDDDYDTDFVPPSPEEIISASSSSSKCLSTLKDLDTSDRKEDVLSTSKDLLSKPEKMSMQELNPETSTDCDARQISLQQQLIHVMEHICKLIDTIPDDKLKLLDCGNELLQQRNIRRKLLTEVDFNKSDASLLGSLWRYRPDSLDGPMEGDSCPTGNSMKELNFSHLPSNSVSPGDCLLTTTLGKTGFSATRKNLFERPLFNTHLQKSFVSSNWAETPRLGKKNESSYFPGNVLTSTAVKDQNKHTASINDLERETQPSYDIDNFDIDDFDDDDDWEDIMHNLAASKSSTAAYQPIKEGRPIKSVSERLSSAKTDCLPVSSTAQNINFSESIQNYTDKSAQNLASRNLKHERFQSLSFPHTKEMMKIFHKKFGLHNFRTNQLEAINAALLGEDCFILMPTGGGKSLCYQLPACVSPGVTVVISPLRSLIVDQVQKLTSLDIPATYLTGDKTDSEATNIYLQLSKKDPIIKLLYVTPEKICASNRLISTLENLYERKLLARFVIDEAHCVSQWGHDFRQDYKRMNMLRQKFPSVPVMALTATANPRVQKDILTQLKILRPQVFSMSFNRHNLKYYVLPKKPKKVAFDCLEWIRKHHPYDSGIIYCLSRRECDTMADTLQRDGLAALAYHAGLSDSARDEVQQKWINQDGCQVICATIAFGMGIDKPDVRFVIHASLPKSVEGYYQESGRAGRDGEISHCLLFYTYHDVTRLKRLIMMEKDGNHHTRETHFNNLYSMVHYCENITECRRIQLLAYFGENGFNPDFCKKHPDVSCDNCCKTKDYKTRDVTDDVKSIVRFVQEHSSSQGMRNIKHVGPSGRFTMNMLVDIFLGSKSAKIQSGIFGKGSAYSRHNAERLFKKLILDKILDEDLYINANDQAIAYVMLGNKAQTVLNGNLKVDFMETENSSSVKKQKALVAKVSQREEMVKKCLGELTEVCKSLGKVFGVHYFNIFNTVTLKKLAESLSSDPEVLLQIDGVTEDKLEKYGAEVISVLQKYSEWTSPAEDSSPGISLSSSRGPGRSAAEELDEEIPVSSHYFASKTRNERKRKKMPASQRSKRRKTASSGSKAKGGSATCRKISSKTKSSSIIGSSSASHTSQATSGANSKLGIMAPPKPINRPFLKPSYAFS
RECQ1 inh = blocks DNA unwinding by human RECQ1; P46063; RECQ1 DNA unwinding, red fluorescence kinetic read; Potency, µM (titrated, usually from 57.3 µM), without a hit: at the top dose activity, negative = inhibition, hits mostly inhibitors; actives 0.54% (n = 240,000);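 further: plate controls were vehicle for no effect and no enzyme for full effect; nearly all actives have a fitted effect of over 30% in size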
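50 nM RECQ1T1 preincubated 15 min with compound in Tris pH 8.0 buffer with MgCl2, DTT, Tween-20 and 2.5 ug/ml poly(dI-dC); started with 200 nM TAMRA/BHQ-2 forked duplex and 2 mM ATP. Unwinding read as fluorescence (525/598 nm), two reads 2 h apart.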
TexasRed fluor = counter-screen for TRb-SRC2 inhibitors: fluorescence interference. TRb/SRC2 Texas Red total fluorescence interference. Potency, µM (top dose mostly 106 µM), without a hit: at the top dose fluorescence change, negative = quenching. actives 0.29% (n = 280,000). AID 1479; active means well fitted curve in either direction with a large enough effect; inconclusive means small, poorly fitted or top-dose-only effect
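Flags fluorescent or light-absorbing compounds by total fluorescence, S + 2P, at 555 nm excitation and 632 nm emission. Mixture: 20 nM Texas Red SRC2 peptide, 0.6 uM human TRb LBD, 1 uM T3, 5% DMSO; compound exposure 5 h at ambient temperature.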
WRN helicase inh = WRN helicase (human) inhibition; actives 0.46% (n = 360,000); Q14191; Potency, µM (series often up to 114 µM), for the others: at the top dose activity change, negative = inhibition, hits mostly inhibitors; WRN helicase unwinding, fluorescent forked duplex, kinetic; AID 651768; further: nearly all actives have a fitted effect of over 55% in size
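WRN at 20 nM final preincubated with compound 15 min at room temperature; reaction started with 100 nM fluorophore/quencher forked duplex oligonucleotide and 2 mM ATP final. Unwinding followed kinetically by red fluorescence (ex 525, em 598 nm).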
Active calls of the source: *; i = inactive; u = inconclusive; x = no result given; ! = repeats disagree; [ ] = remark or other dose. A selection: hits, their analogues and other compounds. The true share with any hit is near 0.91%. Unless noted, the call rests on the fitted dose curve; in most records, active means well fitted curve in the direction sought with a large enough effect; inconclusive means small, poorly fitted or top-dose-only effect, or another doubt; inactive means no such curve, though single readings can be large; an effect the other way counts as inactive or inconclusive. Unless noted, on the % scale 0 is the no-effect control and ±100 the full control effect; potency means the concentration at half of the fitted maximal effect.

SMILES	APE1 inh	TRb-SRC2 inh	BLM helicase inh	RECQ1 inh	TexasRed fluor	WRN helicase inh
O=C1CCCC(O)=C1N=Nc1c(Cl)cc(Cl)cc1Cl	u	28µM*	3%	25µM*	45µM*[fluorescent]	-6%
O=C(Nc1ccon1)Nc1ccc(F)cc1F	31%	x	-7%	x	x	-16%
O=C(CCCN1C(=O)/C(=C\c2cccs2)SC1=S)Nc1cccc(C(=O)O)c1	9%	0%	-3%	-5%	-5%	-12%
Oc1ccc(/C=N/NC(=S)Nc2cccnc2)c(O)c1O	0.79µM*	-4%	-20%	3.5µM*	u	10µM*
CC(NC(=O)CSc1nc2sc3c(c2c(=O)n1-c1ccccc1)CCCC3)c1ccccc1 (stereo unspecified)	2%	-9%	2%	-4%	-4%	-4%
C[C@H](NC(=O)c1cc2c(cn1)[nH]c1ccccc12)C(=O)O	55%	x	-5%	x	x	35µM*
O=C(CSc1nnc(COc2ccccc2)n1Cc1ccco1)NCc1ccco1	u	-10%	-25%	-22%	4%	u
CC[C@H]1O[C@]2(CC[C@@H]1C)C[C@@H]1C[C@@H](C/C=C(\C)C[C@@H](C)/C=C/C=C3CO[C@@H]4[C@H](O)C(C)=C[C@@H](C(=O)O1)[C@]34O)O2	x	3%[201 µM]	x	x	-6%[201 µM]	x
Cc1c(NC(=O)COC(=O)c2ccc(S(=O)(=O)N3CCOCC3)cc2)c(=O)n(-c2ccccc2)n1C	u	8%	1%	-7%	-3%	-16%
Cc1ccccc1-n1nc2c(c1NC(=O)C1CCCC1)CS(=O)(=O)C2	50%	x	1%	x	x	5%
COc1ccccc1NC(=O)Cn1c(=O)n(CCCCCC(=O)NCc2ccccc2)c(=O)c2sccc21	x	5%	3%	x	-1%	x
COc1ccccc1-n1c2nc3ccccc3nc2c2c(=O)n(-c3cc(C)cc(C)c3)cnc21	4%	11%	-13%	-4%	-3%	-4%
COCCN(CC(=O)Nc1cccc(C)c1C)C(=O)c1cc2c(s1)CCC2	15µM*	x	x	x	x	1%[11.6 µM]
CCOc1ccccc1NC(=O)Cn1c(=O)n(Cc2ccco2)c(=O)c2ccc(C(=O)NC3CCCC3)cc21	x	-3%	-6%	x	-3%	x
COc1cccc(N2CC(O)=C(c3nc4ccccc4c(=O)[nH]3)C2=N)c1	-3%	-1%	-8%	6%	-3%	-7%
Cn1c(=NC(=O)c2ccc(S(=O)(=O)N3CCCc4ccccc43)cc2)sc2cc(S(C)(=O)=O)ccc21	-1%	0%	0%	-2%	-2%	-14%
Cc1ccc(NC(=O)c2cc(N3C(=O)C=CC3=O)ccc2N2CCOCC2)cc1	1%	3%	-8%	5%	-1%	35µM*
N#Cc1cccnc1N1CCN(C(=O)c2[nH]c(C(F)(F)F)nc2-c2ccccc2)CC1	x	x	x	x	x	-4%
COc1ccc(-n2c(Cc3cccn3C)nnc2SCC(=O)N2CCCc3ccccc32)cc1	10%	0%	-6%	16µM*	1%	0%
COc1ccc(NC(=S)Nc2ccc3nsnc3c2)cc1	-1%	0%	4µM*	14%	-2%	u
COC(=O)CC1=NN(c2ccccc2)C(=O)/C1=C\c1ccc(OC)cc1	5%	0%	-2%	-6%	-3%	50µM*
COC(=O)c1cnc(N)s1	x	x	x	x	x	-20%
COc1cc(OC)c(NC(=O)c2cc(C(C)=O)n3ccccc23)cc1Cl	x	1%	-17%	x	2%	x
COc1ccc(C(CC(=O)N2CCOCC2)c2c(OC)cc(OC)c3ccc(=O)oc23)cc1 (stereo unspecified)	u	8%	-7%	i	-2%	-4%[11.6 µM]
CCCCn1c(/C=C/c2ccco2)nc2ccccc21	7%	-5%	u	0%	11%	-34%
SMILES	APE1 inh	TRb-SRC2 inh	BLM helicase inh	RECQ1 inh	TexasRed fluor	WRN helicase inh
CCCC(=O)C1=C(O)C(C(=O)OC)C(C)(C)CC1=Nc1ccc(N)cc1 (stereo unspecified)	-4%	-11%	-4%	i	-6%	3%
O=C(N/N=C/c1c[nH]c2ccccc12)c1cc(-c2ccccc2)n[nH]1	8%	6%[53 µM]	-19%	25µM*	-7%[53 µM]	-28%[57.1 µM]
CSc1nc2ccc(NS(=O)(=O)c3cccc(Cl)c3Cl)cc2s1	9%	-9%[53 µM]	-13%	-3%	1.1µM*[quencher]	-16%
COc1ccccc1Nc1nc(NCCCN(C)C)nc(N)c1[N+](=O)[O-]	-6%	5%	u	-5%	-4%	79µM*
O=C(Nc1cccc(Cl)c1)OCC#CCCl	1.6µM*	0.79µM*	28µM*	28µM*	7.9µM*[fluorescent]	x
NC(=O)c1oc2ccccc2c1NC(=O)c1ccc([N+](=O)[O-])o1	18%	x	-6%	x	x	-19%
COc1ccc(CNc2nc(-c3ccc(N(C)C)cc3)nc3ccccc23)c(OC)c1	-3%	x	28µM*	-16%	x	x
COc1ccc(NS(=O)(=O)c2cc(NC(=O)c3ccc(=O)[nH]n3)ccc2C)cc1	-4%	x	x	x	x	4%
O=C1SC(Nc2ccc(Cl)cc2)C(=O)N1Cc1ccccc1 (stereo unspecified)	x	-15%	-10%	x	0.0032µM*[quencher]	x
O=S(=O)(O)c1cc(O)c(N=Nc2ccc(O)cc2O)c2ccccc12	x	x	x	x	x	40µM*
Cc1ccc(CNC(=O)CSc2ncc3c(n2)-c2cc(Cl)ccc2N(C)S3(=O)=O)cc1	x	-3%	-3%	x	-1%	x
Cc1cc(C(=O)COC(=O)c2ccco2)c(C)n1Cc1ccco1	u	-4%	-13%	-14%	-2%	-14%
Cc1cc(C)cc(Cn2cc(CN3CC(N4CCN(CCN(C)C)CC4)CS3(=O)=O)nn2)c1 (stereo unspecified)	x	x	x	x	x	-5%
COC(=O)c1ccc(C2C=C(c3ccc(Cl)cc3)Nc3nc4ccccc4n32)cc1 (stereo unspecified)	x	-27%	0%	x	0.14µM*[quencher]	x
CC(=O)N1CCc2cc(S(=O)(=O)NCc3ccc(C)cc3)ccc21	44%	x	-1%	x	x	-2%
CN(C)C(=O)c1ccc(SC(=S)NCc2ccccc2)cc1	x	x	x	x	x	-2%[57.1 µM]
COC(=O)CC1Oc2ccc(Cl)cc2-n2cc(-c3ccc(C)cc3)nc21 (stereo unspecified)	x	-8%	-3%	x	22µM*[quencher]	x
Cc1ccn2nc(C(=O)OCC(=O)N(CC(C)C)C3CCS(=O)(=O)C3)nc2n1 (stereo unspecified)	24%	x	x	x	x	7%
CCN1/C(=C/c2ccc3cc(C)ccc3[n+]2CC)Sc2cc(C)ccc21	9%	5%	3%	u	-1%	50µM*
CCOc1cccc2sc(N(CCN(CC)CC)C(=O)c3ccco3)nc12	x	-11%	-4%	x	14µM*[quencher]	x
Cc1ccc(/C=C2\C(=N)N3N=C(CC(=O)N4CCCCC4)SC3=NC2=O)cc1	41%	x	-1%	x	x	-2%[11.6 µM]
Cc1cccc(C)c1OCC(O)Cn1c2ccccc2c2ccccc21 (stereo unspecified)	-10%	2%	-15%	-17%	-5%	-6%
CCC(CC)C1C(C#N)=C(N)Oc2cc(C)oc(=O)c21 (stereo unspecified)	17%	-12%	-5%	-11%	1%	-5%
COCCNC(=O)C(c1ccccc1F)N(C(=O)C(=O)NC1CCCC1)C1CCCCC1 (stereo unspecified)	10%	-9%	-3%	-3%	2%	1%

Screening data: PubChem, National Center for Advancing Translational Sciences (NCATS)
